Screen size: about 46,000 compounds; about 900 (2%) were called active. Another 1% or so got no clear call; they are omitted. Many of the other results were omitted from the sample, so actives are more common in it than they were. Unmarked numbers belong to inactive results. Cut-off read from the data, not from the text of the source: active = ROS induction above about 79% (passing the limit was not always enough); inconclusive = no clear call, values can overlap the other calls.

The test can be described thus: ROS inducers in U2OS cancer cells, primary screen, cell-based, H2DCF-DA fluorescence (AID 624156).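 Note: 0% = DMSO vehicle median and 100% = reference compound median.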 To be noted: at 10 µM, active compounds read high.
Regarding `C[C@@H]1CN([C@H](C)CO)C(=O)c2cc(NS(=O)(=O)c3ccc(F)cc3)ccc2O[C@H]1CN(C)C(=O)Nc1cccc2ccccc12`, the ROS induction (% of piperlongumine) was 6.38%.

As for `CCC(=O)Nc1ccccc1C(=O)Nc1ccccc1`, the ROS induction (% of piperlongumine) was 10.3%.

Take `Cc1ccc(CNC(=O)c2nc3c(nnn3Cc3ccco3)c(=O)[nH]2)cc1`: the ROS induction (% of piperlongumine) is 27.5%.

Take `CC1CCN(C(=O)CCNS(=O)(=O)c2cccc3nsnc23)CC1`: the ROS induction (% of piperlongumine) was -19.6%.

Turning to `c1ccc(Nc2ncnc3sc(-c4ccccc4)cc23)cc1`, the ROS induction (% of piperlongumine) is 130% (active).

Consider `C[C@@H]1CN([C@H](C)CO)C(=O)Cc2cc(NC(=O)Cc3ccccc3)ccc2O[C@H]1CN(C)Cc1ccc(Oc2ccccc2)cc1`, for which the ROS induction (% of piperlongumine) was 58.8%.

Turning to `COc1ccc(-c2cc(C(F)(F)F)nc(SCCC(=O)N(C)c3ccccc3)n2)cc1`, the ROS induction (% of piperlongumine) is 33.5%.

With `CCOC(=O)CCSc1nnc2c3ccccc3n(C)c2n1`, the ROS induction (% of piperlongumine) was 39.9%.

`Cc1nc2ccccn2c1-c1ccnc(SCC(=O)c2ccc(Cl)cc2)n1`: the ROS induction (% of piperlongumine) is 102% (active).

On to `CC(CN1CCCC1)OC(=O)c1cc(C(C)(C)C)cc(C(C)(C)C)c1` (stereo not given), for which the ROS induction (% of piperlongumine) is 21.6%.

On to `[N-]=[N+]=Nc1ccccc1C[C@@]1(C(=O)NCc2ccccc2)N=C(c2ccc(OCCCO)cc2)O[C@@H]1c1ccccc1`, for which the ROS induction (% of piperlongumine) is 30.8%.

As to `C[C@@H]1CCCCO[C@@H](CN(C)Cc2ccncc2)[C@@H](C)CN([C@H](C)CO)C(=O)c2cc(NS(=O)(=O)c3cccs3)ccc2O1`, the ROS induction (% of piperlongumine) was 104% (active).

Turning to `C[C@@H]1CN([C@H](C)CO)C(=O)c2cc(NC(=O)Nc3ccccc3)ccc2O[C@H]1CN(C)S(=O)(=O)c1ccc(F)cc1`, the ROS induction (% of piperlongumine) is 9.94%.

As to `Cc1sc2ncnc(SCC(=O)Nc3ccccc3)c2c1-c1ccccc1`, the ROS induction (% of piperlongumine) is -2.63%.

In the case of `COc1ccc(C=Nc2ccc(C(C)(C)C)cc2)cc1`, the ROS induction (% of piperlongumine) was -6.06%.

With `C[C@H](CO)N1C[C@H](C)[C@@H](CN(C)Cc2ccc(C(=O)Nc3ccccc3N)cc2)Oc2c(NC(=O)C3CC3)cccc2C1=O`, the ROS induction (% of piperlongumine) was 101% (active).

For the compound `Nc1ncnc2nc(N3CCCCC3)[nH]c12`, the ROS induction (% of piperlongumine) was -11.8%.

As to `CC(C)NC(=O)N(C)C[C@H]1Oc2ccc(NS(=O)(=O)c3cn(C)cn3)cc2CC(=O)N([C@@H](C)CO)C[C@H]1C`, the ROS induction (% of piperlongumine) is 1.5%.

Consider `COc1cccc(CNS(=O)(=O)c2ccc3[nH]c(=O)ccc3c2)c1`, for which the ROS induction (% of piperlongumine) is -8.9%.

For `O=C(Oc1c(Br)cc(Br)c2cccnc12)N1CCOCC1`, the ROS induction (% of piperlongumine) was 3.35%.

For the compound `COc1ccc(OC)c(NC(=O)CSc2n[nH]c(-c3ccncc3)n2)c1`, the ROS induction (% of piperlongumine) was 148% (active).

In the case of `C[C@@H]1CCCCO[C@H](CN(C)Cc2ccncc2)[C@@H](C)CN([C@H](C)CO)C(=O)c2cc(NS(C)(=O)=O)ccc2O1`, the ROS induction (% of piperlongumine) is -7.81%.

Turning to `Cn1c(COc2ccc(C(C)(C)c3ccccc3)cc2)n[nH]c1=S`, the ROS induction (% of piperlongumine) is -8.56%.

Regarding `CCCn1c2ccccc2c2nnc(SCC(=O)Nc3cccc4ccccc34)nc21`, the ROS induction (% of piperlongumine) was 91.7% (active).

Take `Cc1nnc(SCc2cc(=O)[nH]c(N3CCN(Cc4ccccc4)CC3)n2)s1`: the ROS induction (% of piperlongumine) was -2.67%.

For the compound `C[C@@H]1CN([C@H](C)CO)C(=O)Cc2cc(NC(=O)Nc3ccccc3)ccc2O[C@@H]1CN(C)Cc1ccc(C(F)(F)F)cc1`, the ROS induction (% of piperlongumine) is 23.2%.

For the compound `C[C@@H]1CN([C@H](C)CO)C(=O)c2cc(NC(=O)Nc3ccc(C(F)(F)F)cc3)ccc2O[C@H]1CN(C)C(=O)Nc1ccccc1`, the ROS induction (% of piperlongumine) was 23.2%.

Take `CNC(=O)CN1C(=O)c2ccccc2S1(=O)=O`: the ROS induction (% of piperlongumine) was 3.08%.

Turning to `O=C(CSc1nnc(-c2ccccc2)c(-c2ccccc2)n1)Nc1ccccc1`, the ROS induction (% of piperlongumine) is -5.87%.

In the case of `Cc1ccc(S(=O)(=O)N(C)C[C@H]2Oc3ccc(NC(=O)Cc4cn(C)c5ccccc45)cc3CC(=O)N([C@@H](C)CO)C[C@H]2C)cc1`, the ROS induction (% of piperlongumine) is 109% (active).

On to `CC(C)NC(=O)c1ccc2c(c1)N(Cc1ccccc1)C(=O)CS2`, for which the ROS induction (% of piperlongumine) was -7.88%.

As for `O=C(Nc1nccs1)C1CCCN(C(=O)c2cnn(-c3ccccc3)c2-n2cccc2)C1` (stereo not given), the ROS induction (% of piperlongumine) was 4.87%.

Turning to `CCOC(=O)C1CCN(C(=O)CN2C(=O)c3ccccc3C2=O)CC1`, the ROS induction (% of piperlongumine) was -6.98%.

Take `O=C(Nc1ccc(-n2nncc2-c2ccccc2)cc1)c1ccc(S(=O)(=O)N2CCCCC2)cc1`: the ROS induction (% of piperlongumine) is 51.9%.

For `CC1C=CCC2C(=O)N(c3cccc(Cl)c3)C(=O)C12` (stereo not given), the ROS induction (% of piperlongumine) was -5.69%.

For the compound `FC(F)(F)c1cccc(NC(=S)Nc2cc(-c3cccs3)[nH]n2)c1`, the ROS induction (% of piperlongumine) was -6.71%.

As for `O=C(c1cncc(NS(=O)(=O)c2ccc(Cl)cc2)c1)N1CCN(Cc2ccccc2)CC1`, the ROS induction (% of piperlongumine) was 41.7%.

Regarding `C=CC[C@]1(C(=O)NCC(O)CO)N=C(c2ccc(OCCCO)cc2)O[C@H]1c1ccccc1` (stereo not given in full), the ROS induction (% of piperlongumine) is 30.5%.

As to `CCN(CC)c1nc(C#N)nc(OC)n1`, the ROS induction (% of piperlongumine) is 55.7%.

For `C[C@@H]1CN([C@H](C)CO)C(=O)Cc2cc(NC(=O)Cc3ccccc3)ccc2O[C@@H]1CN(C)Cc1ccccc1`, the ROS induction (% of piperlongumine) was 35.5%.

Take `C[C@@H]1CN([C@H](C)CO)C(=O)Cc2cc(NS(=O)(=O)c3cccs3)ccc2O[C@@H]1CN(C)Cc1ccc(C(=O)O)cc1`: the ROS induction (% of piperlongumine) is 11.6%.

For the compound `C[C@H](CO)N1C[C@H](C)[C@H](CN(C)C(=O)Nc2ccc3c(c2)OCO3)Oc2ncc(C#Cc3cccc(F)c3)cc2C1=O`, the ROS induction (% of piperlongumine) is 93.9% (active).

For the compound `CCc1cccc(NS(=O)(=O)c2cc(Br)cc3c2N(C(=O)C2CC2)CC3)c1`, the ROS induction (% of piperlongumine) is 31.7%.

As for `CC[N+]1=C(C)C(C)(C)c2cc(-c3ccccc3)ccc21`, the ROS induction (% of piperlongumine) is 52.6%.

Take `C=C1C(=O)O[C@@H]2[C@H]3C(CO)=CC(=O)C3=C(C)C[C@H](OC(=O)Cc3ccc(O)cc3)[C@@H]12`: the ROS induction (% of piperlongumine) is 205% (active).

Regarding `CCOC(=O)c1c(C)n(C)c2ccccc12`, the ROS induction (% of piperlongumine) was -3.38%.

As for `C[C@@H]1CN([C@H](C)CO)C(=O)c2cc(NS(=O)(=O)c3cccs3)ccc2O[C@H]1CN(C)Cc1ccncc1`, the ROS induction (% of piperlongumine) was 26%.

Take `COc1cc2c(cc1NC(=O)CCC1CCCCC1)oc1ccccc12`: the ROS induction (% of piperlongumine) was -18.8%.

For `C[C@H]1CN([C@@H](C)CO)C(=O)Cc2cc(NS(=O)(=O)c3cn(C)cn3)ccc2O[C@H]1CN(C)C(=O)Nc1ccc(F)cc1`, the ROS induction (% of piperlongumine) is 29.3%.

Turning to `C[C@H](CO)N1C[C@H](C)[C@@H](CN(C)C(=O)Nc2ccc3c(c2)OCO3)Oc2c(cccc2N(C)C)C1=O`, the ROS induction (% of piperlongumine) is 6.93%.

Regarding `C=CCn1c2ccccc2c2nnc(SCC(=O)N3c4ccccc4Sc4ccccc43)nc21`, the ROS induction (% of piperlongumine) was 11.2%.

`COCCOC(=O)N1C(=O)[C@@]2(c3cc(C#CCNC(N)=O)ccc31)[C@H](C(=O)N1CCN(c3ncccn3)CC1)[C@H]1C(=O)O[C@H](c3ccccc3)[C@H](c3ccccc3)N1[C@@H]2c1ccccc1OCCO`: the ROS induction (% of piperlongumine) is 19.5%.

Regarding `C[C@H](CO)N1C[C@H](C)[C@H](CN(C)C(=O)Nc2ccc(C(F)(F)F)cc2)Oc2ccc(NC(=O)Nc3ccccc3)cc2C1=O`, the ROS induction (% of piperlongumine) is 84% (active).

As for `Cc1ccc(S(=O)(=O)N(CC(=O)Nc2ccc3c(c2)OCCO3)C2CCCCC2)cc1`, the ROS induction (% of piperlongumine) was 7.86%.

As for `Cn1c(=NC(=O)CCOc2ccccc2)sc2cc(Br)ccc21`, the ROS induction (% of piperlongumine) is 1.27%.

On to `Cc1cccc(Cn2c(SCc3ccc(C(=O)N4CCCCC4)cc3)nc3ccncc32)c1`, for which the ROS induction (% of piperlongumine) was -1.54%.

`CCOC(=O)c1nnn2c1nc(N1CCN(c3ccccc3)CC1)c1ccccc12`: the ROS induction (% of piperlongumine) is 155% (active).

Consider `c1ccc(Cc2nc3c4c5c(sc4ncn3n2)CCCC5)cc1`, for which the ROS induction (% of piperlongumine) is 20.6%.

With `Cc1ccc(S(=O)(=O)N(C)C[C@@H]2Oc3ccc(NC(=O)Cc4cn(C)c5ccccc45)cc3C(=O)N([C@@H](C)CO)C[C@@H]2C)cc1`, the ROS induction (% of piperlongumine) is -5.66%.

`COC(=O)c1c(C)nc(C)c(C(=O)OC)c1-c1csc(S(=O)(=O)/N=C/N(C)C)c1`: the ROS induction (% of piperlongumine) was -10.2%.

For the compound `c1ccc(Cn2c3ccccc3c3nnc(SCc4ccc5nonc5c4)nc32)cc1`, the ROS induction (% of piperlongumine) is 21.9%.

For `Cc1noc(C)c1NC(=O)NCc1ccc2c(c1)OCO2`, the ROS induction (% of piperlongumine) is -1.2%.

As to `CCN(Cc1ccccc1)S(=O)(=O)c1cc(Cl)ccc1Cl`, the ROS induction (% of piperlongumine) was 29.9%.

Take `CCOC(=O)c1c(C)nn(-c2ncccc2NC(=O)CCC(=O)O)c1C`: the ROS induction (% of piperlongumine) is -11.2%.

Take `C[C@H](CO)N1C[C@H](C)[C@H](CN(C)C(=O)NC2CCCC2)Oc2ncc(-c3ccc(F)cc3)cc2C1=O`: the ROS induction (% of piperlongumine) was 14.3%.

Values taken from PubChem BioAssay AID624156 (Broad Institute, 2012).
